According to PubChem BioAssay (NCI):
The panel holds about 79,000 compounds, 15% with a hit somewhere; the sample as a whole holds those more often. Unmarked numbers belong to inactive results. The source made the active and inactive calls. No stated cut-off is given here; in the data, active means growth inhibition above about 70%; inactive means the rest.

Assay: NCI Yeast Anticancer Drug Screen. Data for the mlh1 rad18 strain (AID 175)
Conditions: S. cerevisiae mlh1 rad18 strain growth inhibition; at 50.0 µM; hits give high values
Description: Growth inhibition of yeast strains with defined genetic alterations is measured as a screen for potential anti-cancer activity. Selected strains with alterations in DNA damage repair or cell cycle control were exposed to compounds and growth inhibition was measured relative to vehicle treated controls. The strain used in this assay is mlh1 rad18

Structure (SMILES)	growth inhibition
CC(C)Cc1ccc(C(C)CC2=CCC(CN(C)C)C2=O)cc1 (stereo not given)	89.3% (active)
O=C(/C=C/c1ccc(O)cc1)c1ccc2c(c1)OCO2	43.8%
CC(C)CCCC(C)C1CCC2C3CC=C4CC(P(=O)(c5ccccc5)c5ccccc5)CCC4(C)C3CCC12C (stereo not given)	-12.1%
CC12CC3CC(C)(C1)CC(SCCN=C(N)CCl)(C3)C2	99.2% (active)
Cc1ccc(-c2c(C#N)c(-c3ccccc3)n(NS(=O)(=O)c3ccccc3)c(=O)c2C#N)cc1	51.1%
O/N=C1\CCc2nonc2\C1=N/Nc1ccccc1	-1.9%
CC(=O)NNc1nc(C)c(C(/C=C/c2ccc(NC(C)=O)cc2)=N/NS(=O)(=O)c2ccc(C)cc2)s1	-21.4%
CC(O)CN1CNC(=S)NC1 (stereo not given)	-7.25%
CCOC(=O)c1cc(CC)[nH]c(=O)c1C#N	2.3%
CCOC(=O)NC(=S)Nc1cn(C)cc1[N+](=O)[O-]	11.7%
O=C(O)c1ccc([N+](=O)[O-])cc1Cl	-7.55%
Cc1ccc(N=CN(C)C)c(Cl)c1	-23.1%
Cc1cc(Br)c(I)c([N+](=O)[O-])c1	6.25%
COc1ccc(/C=N/NC(=O)O)cc1	-18.4%
Nc1ccc(Nc2ccc([N+](=O)[O-])cc2S(=O)(=O)O)cc1	10.8%
Cc1cc(C(C)C)c(C)cc1C(C)C	-4.15%
COC1OC2COC(c3ccccc3)OC2C(N=[N+]=[N-])C1O (stereo not given)	2.2%
COc1cc(C(=O)O)cc(OC(C)=O)c1OC	20.7%
CCOC(=O)CCC(NC1=C(Cl)C(=O)c2ccccc2C1=O)C(=O)O (stereo not given)	24.9%
OCCNc1ncnc2ccccc12	-18.9%

Structure (SMILES)	growth inhibition
COc1cc2c(cc1C1=NC(C)(C)CO1)OCO2	-49.2%
CC(=O)Nc1cc2cc(NS(=O)(=O)c3cc(C(F)(F)F)cc(C(F)(F)F)c3)ccc2oc1=O	10.9%
Cc1ccc(S(=O)(=O)/N=[N+](\[O-])c2ccc(N(C)C)cc2)cc1	-3.35%
CNc1nc(C(F)(F)F)nc2[nH]ncc12	-20.9%
CCOC(COc1ccc2ccccc2c1)OCC	-10.1%
O=C(Nc1nc2c(ncn2C2OC(CO)C(O)C2O)c(=O)[nH]1)c1ccccc1 (stereo not given)	15.6%
NNC(=O)CCCCCCO	7.45%
Oc1ccc(C(O)CNCCCCCCNCC(O)c2ccc(O)c(O)c2)cc1O (stereo not given)	-4.65%
Cc1ccccc1Nc1nc2ccccc2nc1NS(=O)(=O)c1ccccc1	-58.4%
O=C(/C=C(/CC(=O)c1ccccc1)C(=O)c1ccccc1)c1ccccc1	-30.8%
O=c1[nH]c(=O)c2nc3cc(-c4ccc5nc6[nH]c(=O)[nH]c(=O)c6nc5c4)ccc3nc2[nH]1	7%
CC[O-].CC[O-].O=C1C=C([O-])C(=O)c2ccccc21.O=C1C=C([O-])C(=O)c2ccccc21.[Ti+4]	4.9%
C[C@@H]1CC[C@]2(C(=O)O)CC[C@]3(C)C(=CC[C@@H]4[C@@]5(C)CC[C@H](O)C(C)(C)[C@@H]5CC[C@]43C)[C@@H]2[C@]1(C)O	-65%
Cc1c(-c2ccccc2)noc1-n1nnc2ccccc2c1=O	9.05%
COC(=O)c1nc(=S)[nH]c(C(=O)OC)c1C(=O)c1ccc(C)cc1	21.4%
C[C@@H]1C(=O)CC2(O)[C@@]13C[C@@H](OC(=O)[C@@H]3O)[C@@H](C)[C@@]21COC1=O (stereo not given in full)	-47.1%
CCOC(=O)/C=C/C(=O)O.[Cu+2]	11.9%
Cc1cccc(C)c1NC(=O)C(Cl)Cl	-0.15%
C=CC(O)C1OC2OC(C)(C)OC2C2OC(C)(C)OC12 (stereo not given)	5.45%
NC(=O)c1nnsc1NC=O	-29.8%
